# Screening data as filed in PubChem.
# PME-1 primary: PME-1 inhibitors via competitive probe labeling, primary screen, biochemical, fluorescence polarization, FP-Rh probe, HTS. actives 0.53% (n = 320,000). inhibition, % at 5.9 µM. recombinant PME-1. AID 2130, 2009;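 active means inhibition above the campaign mean of all compounds plus 3 SD, cut at about 26% in these data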;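 further: competitive labeling of PME-1 active site by serine hydrolase directed probe; inhibitors block probe labeling so polarization falls and inhibition rises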
# Target sequence (Q9Y570 whole entry, looked up): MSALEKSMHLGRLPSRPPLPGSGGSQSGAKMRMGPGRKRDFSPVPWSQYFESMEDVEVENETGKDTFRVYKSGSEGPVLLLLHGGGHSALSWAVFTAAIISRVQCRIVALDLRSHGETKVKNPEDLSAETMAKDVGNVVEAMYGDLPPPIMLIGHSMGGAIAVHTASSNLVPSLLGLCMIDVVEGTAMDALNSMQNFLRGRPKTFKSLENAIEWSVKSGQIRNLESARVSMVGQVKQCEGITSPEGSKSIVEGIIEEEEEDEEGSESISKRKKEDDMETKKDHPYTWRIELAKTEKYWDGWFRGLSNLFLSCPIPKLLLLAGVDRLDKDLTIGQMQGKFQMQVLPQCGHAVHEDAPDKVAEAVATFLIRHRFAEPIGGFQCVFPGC
# Fam108B counter: mouse Fam108B serine hydrolase inhibitors, primary screen, counter-screen for RBBP9 inhibitor project, biochemical, fluorescence polarization; actives 0.33% (n = 300,000); recombinant Fam108B, FP-Rh probe fluorescence polarization; inhibition, % at 9.51 µM;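 active means inhibition above the screen mean inhibition plus 3 SD, computed separately per campaign, cut at about 18% in these data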;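 further: inhibitors lower polarization as less probe binds the enzyme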
# PREPL inh: PREPL enzyme inhibitors, primary screen, biochemical, fluorescence polarization | Prolyl endopeptidase-like (Homo sapiens), Q4J6C6 | recombinant PREPL, fluorescence polarization activity-based probe | inhibition, % at 5.96 µM | actives 0.68% (n = 320,000); in the data active means inhibition above about 43%
# LYPLA2 inh: LYPLA2 inhibitors, primary screen, counter-screen for PME1 inhibitor project, biochemical, fluorescence polarization, FP-Rh probe ABPP; Acyl-protein thioesterase 2 (Homo sapiens), O95372; recombinant LYPLA2; inhibition, % at 5.9 µM; actives 0.38% (n = 320,000);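 active means inhibition above the screen-wide mean plus 3 SD, limit set per campaign, cut at about 26% in these data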
# Target sequence (O95372 whole entry, looked up): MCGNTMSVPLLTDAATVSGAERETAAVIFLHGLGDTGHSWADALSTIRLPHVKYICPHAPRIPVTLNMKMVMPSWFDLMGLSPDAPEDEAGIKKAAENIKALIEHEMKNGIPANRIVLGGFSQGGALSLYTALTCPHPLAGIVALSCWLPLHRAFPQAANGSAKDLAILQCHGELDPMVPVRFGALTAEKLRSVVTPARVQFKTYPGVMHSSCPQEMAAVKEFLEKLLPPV
# LYPLA1 inh: LYPLA1 inhibitors, primary screen, counter-screen for PME1 inhibitor project, biochemical, fluorescence polarization, FP-Rh probe ABPP. actives 0.16% (n = 320,000). AID 2174, 2009. recombinant LYPLA1. inhibition, % at 5.9 µM;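 active means inhibition above the mean of all tested compounds plus 3 SD, set per campaign, cut at about 14% in these data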;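 further: inhibitors block serine hydrolase probe labeling of LYPLA1 so polarization falls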
# LYPLA2 conf: LYPLA2 inhibitors, retest, confirmation, counter-screen for PME1 inhibitor project, biochemical, fluorescence polarization, FP-Rh probe ABPP | shares compounds with LYPLA2 inh | recombinant LYPLA2 | inhibition, % at 5.9 µM | actives 72% (n = 1,100) | AID 2232, 2010;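 active means mean inhibition across replicates above the hit cutoff set in the primary screen, cut at about 26% in these data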;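 further: blocked labeling of the enzyme by serine hydrolase FP-Rh probe lowers polarization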
# LYPLA2 gel ABPP: LYPLA2 inhibitors in proteome, late-stage follow-up, gel-based competitive ABPP, fluorescence, assay provider; shares compounds with LYPLA2 inh; rhLYPLA2 in mouse brain proteome, gel ABPP FP-Rh; inhibition, % at 20 µM; actives 30% (n = 150); AID 652029, 2013;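 active means inhibition of LYPLA2 enzyme probe labeling above about 50%, limit read from the data; inactive means inhibition below that limit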;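 further: loss of FP-Rh probe labeling of the LYPLA2 gel band measured as band density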
# Hits are given with their value; - = inactive; . = no result shown. Compounds with a hit are over-represented: about 1.3% of the library has one in this group of screens.
SMILES,PME-1 primary,Fam108B counter,PREPL inh,LYPLA2 inh,LYPLA1 inh,LYPLA2 conf,others
O=C(NCc1ccccn1)c1ccc(OC2CCN(Cc3ccccc3)CC2)cc1,-,-,-,-,-,.,
O=[N+]([O-])c1cc(Cl)ccc1Oc1ccc(-c2nnco2)cc1,-,-,-,27,-,28,
Cc1cc(C)n(C(=O)CCCCCCCCC(=O)n2nc(C)cc2C)n1,-,-,-,-,-,.,
CCOC(=O)C1CCN(C(=O)c2cc3c(OC)c(OC)c(OC)cc3[nH]2)CC1,-,-,-,-,-,.,
CC(=O)Nc1ccc(S(=O)(=O)NC2CCSc3ccccc32)cc1 (stereo not drawn),-,-,-,32,-,-,
COc1ccc2ccccc2c1/C=N/NC(=O)c1sc(N)c(C#N)c1C,-,-,-,-,-,.,
O=C(Nc1ccccc1-c1ccccc1)c1ccc(NC(=O)c2ccco2)cc1,-,-,-,-,-,.,
Cc1ccc(C(=O)Nc2ccc(N3CCN(C(=O)c4cccs4)CC3)cc2)c(Cl)c1,-,-,-,47,-,46,
CCN1C(=O)S/C(=C/c2ccc(Oc3ccc([N+](=O)[O-])cn3)c(OC)c2)C1=O,-,-,-,32,-,41,
Cc1ccc(C(=O)Nc2ccc(N3CCN(C(=O)c4ccco4)CC3)cc2)c(Cl)c1,-,-,-,42,-,31,
CCCOc1ccc(-c2c(=O)n(OCC(=O)OCC)c3ccccc3[n+]2[O-])cc1,-,-,-,27,-,72,
CCOc1ccc(Cn2c(=O)sc3ccccc32)cc1OC,-,-,-,-,-,.,
Cn1c(-c2ccc(Cl)cc2)cnc1NCc1cc2c(cc1[N+](=O)[O-])OCO2,-,-,-,51,-,49,
COc1ccc(N2CCN(C(=O)CSc3ccc([N+](=O)[O-])cc3)CC2)cc1,-,-,-,54,-,49,
O=C(COC(=O)C1CCN(S(=O)(=O)c2ccc3c(c2)OCCO3)CC1)Nc1cc(C(F)(F)F)ccc1Cl,-,-,-,-,-,.,
Cc1cccc(NC(=O)Cn2nnc3sc4c(c3c2=O)CC(C)(C)OC4)c1,-,-,-,39,-,48,
COc1ccc(NC2=NCCC(=O)N2Cc2cccs2)cc1,-,-,-,27,-,-,
CCc1ccc(C(=O)NNC(=O)c2c(CC)noc2C)cc1,-,-,-,-,-,.,
COc1ccc(N2CCN(C(=O)Cc3coc4cc(C)ccc34)CC2)cc1,-,-,-,-,-,.,
O=C(Nc1cccc(F)c1)N1CCN(C(=O)c2ccco2)CC1,-,-,-,-,-,.,
O=C(NCCCN1CCN(c2cccc(Cl)c2)CC1)c1cccc(N2CCCC2=O)c1,-,-,-,27,-,33,
COc1ccc(N2CCN(C(=O)COC(=O)c3ccc(-n4nc(C)cc4C)cc3)CC2)cc1,-,.,-,43,-,40,
CC(=O)c1cccc(OCC(=O)N2CCN(c3ccc(C(F)(F)F)cn3)CC2)c1,-,-,-,58.2,-,56.8,LYPLA2 gel ABPP=-
COc1ccccc1CNc1ncc(-c2ccc(F)cc2)n1C,-,-,-,-,-,.,
Cn1c(=O)c2c(ncn2CC(=O)N2CCN(c3ccc([N+](=O)[O-])cc3)CC2)n(C)c1=O,-,-,-,40,-,43,
SMILES,PME-1 primary,Fam108B counter,PREPL inh,LYPLA2 inh,LYPLA1 inh,LYPLA2 conf,others
CCCn1c(C)cc(C(=O)COc2ccc(C)nc2[N+](=O)[O-])c1C,-,-,-,29.6,-,-,
O=C(c1ccc(N2CCN(C(=O)c3ccc(F)c(F)c3)CC2)cc1)c1cccc(F)c1,-,-,-,32.1,-,33.2,
COc1cccc(-c2cc(C(=O)N3CCN(Cc4ccc5c(c4)OCO5)CC3)on2)c1,-,-,-,30,-,29,
COc1ccccc1C(=O)C1CCCN(C(=O)c2ccc3c(c2)OCCO3)C1 (stereo not drawn),-,-,-,42.6,-,-,
Cc1cc(=O)oc2c(C)c(OCC(=O)N3CCN(c4ccccc4)CC3)ccc12,-,-,-,-,-,.,
CN(C(=O)COC(=O)c1ccccc1SCC(=O)N1CCCC1)C1(C#N)CCCCC1,-,.,-,-,-,.,
Cc1nc([N+](=O)[O-])cn1CC(=O)Nc1ccc([N+](=O)[O-])cc1,-,-,-,33.0,-,40.6,
CC(=O)c1ccc(N2CCN(c3ccc(C(F)(F)F)cn3)CC2)cc1,-,-,-,45.5,-,41.5,
CCc1ccc(C(=O)Cn2ncc(Cl)c(Cl)c2=O)cc1,-,-,-,31,-,35,
COc1ccc(N2CCN(C(=O)Cn3cnc4c3c(=O)n(C)c(=O)n4C)CC2)cc1,-,-,-,-,-,.,
COc1ccc(NC(=O)C2CCC(=O)N2S(=O)(=O)c2ccc(C)cc2)cc1Cl (stereo not drawn),-,-,-,-,-,.,
CC(=O)c1ccc(N2CCN(C(=O)CCCn3c(=S)[nH]c4cc5c(cc4c3=O)OCO5)CC2)cc1,-,-,-,52,-,51,LYPLA2 gel ABPP=-
O=C(c1ccco1)N1CCN(C(=S)Nc2cccc([N+](=O)[O-])c2)CC1,-,-,-,50,-,62,LYPLA2 gel ABPP=-
Cc1ccc(S(=O)(=O)N2CCN(C(=O)CC(C)n3nc(C)c(Cl)c3C)CC2)cc1C (stereo not drawn),-,-,-,-,-,.,
CC(=O)c1c(C)[nH]c(C(=O)COC(=O)CN(C)S(=O)(=O)c2ccc(Cl)cc2)c1C,-,-,-,35.2,-,-,
COc1ccc(N2CCN(CC(O)COc3ccccc3[N+](=O)[O-])CC2)cc1 (stereo not drawn),-,-,-,-,-,.,
CC1(C)Cc2[nH]c3ccccc3c2C(C)(C)N1,-,-,-,-,-,.,
Cc1ccc(S(=O)(=O)/C=C/c2ccccc2)cc1,-,-,-,-,-,.,
C=CCN([C@@H](CC(C)C)C(=O)OC)S(=O)(=O)N(CC=C)[C@@H](CC(C)C)C(=O)OC,-,.,-,-,-,.,
CC1CCN(CCn2c(=S)[nH]c3ccccc3c2=O)CC1,-,-,-,-,-,.,
O=C(c1ccc(F)cc1)C1CCN(CCn2c(=S)[nH]c3ccccc3c2=O)CC1,-,-,-,26.5,-,28.5,
O=C(Nc1ccccc1)Nc1cccc(Cl)c1Cl,-,-,-,-,-,.,
